Each structure is given as a SMILES string. Inconclusive results are not listed. A call without a number means that no potency is given here. A number with no mark means an inactive call. Active and inactive are the calls of the source. The call rests on the fitted dose curve; in most records, active means well fitted cell-killing curve with a large enough effect; inconclusive means small, poorly fitted or top-dose-only effect; inactive means no such curve, though single readings can be large or run the other way.
Potency means the concentration at half of the fitted maximal effect.

The nature of the assay: qHTS of pediatric cancer cell lines to identify multiple opportunities for drug repurposing: Primary screen for SK-N-MC cells (AID 1347093). Particulars: SK-N-MC viability, CellTiter-Glo luminescence, 48 h; series mostly up to 46 µM. An excerpt:
Drug repurposing or repositioning has been offered as a strategy for drug development in oncology programs. This approach has special potential for childhood cancers and other rare or orphan diseases, where the expected return on new drug development has been a disincentive to pharmaceuticals.
In this project we exploit the poly-pharmacology of drugs to discover new indications via phenotypic screening of a panel of 19 well-characterized cell lines derived from solid tumors seen in children and adolescents. The goal is to identify approved drugs with previously unrecognized anticancer properties that has the potential to reveal new mechanisms and biological processes involved in carcinogenesis or drug resistance. We employed a titration-based paradigm (quantitative high-throughput screening or qHTS), where all compounds were tested at multiple concentrations for their effect on cell viability. Concentration-response curves (CRCs) were derived directly from the primary screen, and both potency and efficacy values were used to identify compounds with robust bioactivity profiles. We screened the NIH Chemical Genomics Center (NCGC) Pharmaceutical Collection (NPC) and Mechanism Interrogation Plate (MIPE) small molecule collections of approved and investigational compounds against these cell lines; and measured metabolically active cells after 48 hours of compound treatment as a proxy for cell viability.
Assay Submitter: Nathalia J. Martinez, National Center for Advancing Translational Sciences, National Institutes of Health, Rockville, MD, USA; email: natalia.martinez@nih.gov
[1] Shen, M et al. Quantitative high-throughput phenotypic screening of pediatric cancer cell lines identifies multiple opportunities for drug repurposing. Oncotarget 2017 Dec 19;9(4):4758-4772. PMID 29435139.
The cells were obtained from University of North Carolina (UNC), Pediatric Preclinical Testing Program (PPT), and Coriell Institute (CI).
qHTS cell viability assay:
Cells were assayed in growth media at a density of 500-1,000 cells/well. Five microliters of cells were dispensed into 1,536-well, white, solid-bottom, TC-treated plates (Greiner Bio One) using a multidrop dispenser and incubated at 37 degrees C, 5% CO2, under a humidified atmosphere for 5 hours. Twenty-three nanoliters of compounds and controls (neutral control DMSO or positive control bortezomib at final concentration of 2.3 µM) were subsequently transferred by Kalypsys pintool. For primary screens, the MIPE collection was tested at 11-point dilutions (final concentrations range from 0.78 nM to 46 µM) and the NPC collection at 8-point dilutions (final concentrations range from 0.59nM to 46 µM). Compounds tested in follow-up screens were assayed at 11-point dilutions. Cells were incubated for 48 hours, followed by addition of 3 uL of CellTiter-Glo (Promega). After a 15 min incubation at room temperature, samples were analyzed for luminescence intensity using a ViewLux High-throughput CCD imager equipped with clear filters.
For orientation: qHTS replaces the single test concentration by a dilution series.
On to `COc1cccc(OC)c1C(=O)N[C@@H]1C(=O)N2[C@@H]1SC(C)(C)[C@@H]2C(=O)O`, for which the Potency entry is “inactive”.

For `N[C@@H](CCC(=O)N[C@@H](CS)C(=O)NCC(=O)O)C(=O)O`, the Potency entry was “inactive”.

On to `CCCCC(CC)CN=C(N)NC(N)=NCCCCCCN=C(N)NC(N)=NCC(CC)CCCC` (stereo not given), for which the Potency is 5.31 µM (active).

As for `CC[C@@H](CO)NCCN[C@@H](CC)CO`, the Potency entry was “inactive”.

Turning to `C[C@H]1[C@H](NC(=O)/C(=N/OC(C)(C)C(=O)O)c2csc(N)n2)C(=O)N1S(=O)(=O)O` (stereo in doubt), the Potency result was “inactive”.

On to `CC(C)(Oc1ccc(Cl)cc1)C(=O)O`, for which the Potency entry is “inactive”.

For the compound `CC(=O)c1ccc2c(c1)N(CCCN1CCC(CCO)CC1)c1ccccc1S2`, the Potency result was “inactive”.

For the compound `CCCCCCC[N+](CC)(CC)CCCCc1ccc(Cl)cc1`, the Potency is 3.35 µM (active).

In the case of `OC[C@H]1O[C@H](O[C@]2(CCl)O[C@H](CCl)[C@@H](O)[C@@H]2O)[C@H](O)[C@@H](O)[C@H]1Cl`, the Potency entry is “inactive”.

Turning to `C[n+]1c2cc(N)ccc2cc2ccc(N)cc21` (tested in a mixture with another compound), the Potency is 8.41 µM (active).

With `CCN1CCC[C@H]1CNC(=O)c1c(OC)ccc(Br)c1OC`, the Potency result was “inactive”.

`CCCCC1=NC2(CCCC2)C(=O)N1Cc1ccc(-c2ccccc2-c2nn[nH]n2)cc1`: the Potency entry is “inactive”.

For `NCCc1ccn[nH]1`, the Potency result was “inactive”.

Regarding `CCCCCCCCCCCCCCCC[N+](C)(C)CC`, the Potency is 2.66 µM (active).

For `O=C(Nc1ccc(Cl)c(Cl)c1)C1CC1`, the Potency entry was “inactive”.

In the case of `CN(C)/N=N/c1nc[nH]c1C(N)=O`, the Potency is 2.66 µM (active).

On to `CC(C)COC(=O)c1ccc(N)cc1`, for which the Potency result is “inactive”.

For `Cc1c(C(N)=O)cc([N+](=O)[O-])cc1[N+](=O)[O-]`, the Potency result was “inactive”.

As to `CC/C(=C(/CC)c1ccc(O)cc1)c1ccc(O)cc1`, the Potency is 6.68 µM (active).

Regarding `CCN(CC)CCOc1ccc(C(O)(Cc2ccc(Cl)cc2)c2ccc(C)cc2)cc1` (stereo not given), the Potency was 21.1 µM (active).

In the case of `Cc1cccn2c(=O)c(-c3nnn[nH]3)cnc12`, the Potency result was “inactive”.

`CCCCC(=O)O[C@]1(C(=O)CO)CC[C@H]2[C@@H]3CCC4=CC(=O)CC[C@]4(C)[C@H]3[C@@H](O)C[C@@]21C`: the Potency entry was “inactive”.

Regarding `NCCCC[C@H](N[C@@H](CCc1ccccc1)C(=O)O)C(=O)N1CCC[C@H]1C(=O)O`, the Potency result is “inactive”.

For the compound `COC(=O)[C@@H]1CC2=CC(=O)CC[C@]2(C)[C@@]23O[C@@H]2C[C@@]2(C)[C@@H](CC[C@@]24CCC(=O)O4)[C@H]13`, the Potency result was “inactive”.

On to `CC(C)(C)NC(=O)[C@@H]1CN(Cc2cccnc2)CCN1C[C@@H](O)C[C@@H](Cc1ccccc1)C(=O)N[C@H]1c2ccccc2C[C@H]1O`, for which the Potency result was “inactive”.

With `CC(C)n1nc(-c2cc3cc(O)ccc3[nH]2)c2c(N)ncnc21`, the Potency is 0.299 µM (active).

Regarding `Cc1onc(-c2c(Cl)cccc2Cl)c1C(=O)N[C@@H]1C(=O)N2[C@@H]1SC(C)(C)[C@@H]2C(=O)O`, the Potency result is “inactive”.

In the case of `C[C@]12CCC(=O)C=C1CC[C@H]1[C@@H]3CC[C@](O)(C(=O)CO)[C@@]3(C)C[C@H](O)[C@@]12F`, the Potency result is “inactive”.

For the compound `CN=C(NC#N)Nc1ccc(C2=NNC(=O)CC2C)cc1` (stereo not given), the Potency result is “inactive”.

Consider `COc1cc(C(=S)N2CCOCC2)cc(OC)c1OC`, for which the Potency entry was “inactive”.

Regarding `COc1cc(OC)cc(OC)c1`, the Potency result was “inactive”.

`CC(=O)[C@H]1CC[C@H]2[C@@H]3C[C@H](C)C4=CC(=O)CC[C@]4(C)[C@H]3[C@@H](O)C[C@]12C`: the Potency entry is “inactive”.

Regarding `C[C@]12CC[C@@H]3c4ccc(O)cc4CC[C@H]3[C@@H]1C[C@@H](O)[C@@H]2O`, the Potency entry is “inactive”.

Consider `C[C@H](O)C(=O)Nc1c(I)c(C(=O)NC(CO)CO)c(I)c(C(=O)NC(CO)CO)c1I`, for which the Potency result is “inactive”.

Take `CC(=O)Oc1ccc(C(=C2CCCCC2)c2ccc(OC(C)=O)cc2)cc1`: the Potency result is “inactive”.

For the compound `Cc1ccc(C(=O)C(C)CN2CCCCC2)cc1` (stereo not given), the Potency entry was “inactive”.

`CCn1cc(C(=O)O)c(=O)c2cnc(N3CCCC3)nc21`: the activity change, negative = cytotoxic was -9.99% [at 9.22 µM].

For `O=C1OC2(c3ccc(O)cc3Oc3cc(O)ccc32)c2ccccc21`, the Potency entry is “inactive”.

Take `CN1[C@@H]2CC[C@H]1CC(OC(=O)c1c[nH]c3ccccc13)C2` (stereo not given in full): the Potency entry was “inactive”.

Consider `Cc1ccc(O)c2ncccc12`, for which the Potency was 2.99 µM (active).

The values above are taken from PubChem BioAssay (NCATS).
